In PubChem BioAssay (Tox21):
Results filed as inconclusive are left out. Calls of active or inactive are those of the source. Unless noted, calls follow the shape of the dose curve; as a rule, active = well fitted curve in the direction sought with a large enough effect in the repeat runs; inconclusive = weak or mixed curves; inactive = no such curve, though single readings can be large; an effect the other way counts as inactive or inconclusive.

Key:
[1] = qHTS assay to identify aromatase inhibitors - cell viability counter screen (AID 743084);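 also: cells stimulated with testosterone during compound exposure; nearly all actives have a fitted effect of over 55% in size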; also: potency is read from the fitted curve at half-maximal effect
[2] = molecular target: Aryl hydrocarbon receptor (Homo sapiens) (UniProt P35869); assay: qHTS assay to identify small molecule that activate the aryl hydrocarbon receptor (AhR) signaling pathway (AID 743085); also: nearly all actives have a fitted effect of over 15% in size; also: potency is read from the fitted curve at half-maximal effect;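 as to activation: HG2L7.5c1 human HepG2 liver cells with stably integrated DRE-driven firefly reporter; series mostly up to about 70 µM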
Aryl hydrocarbon receptor (Homo sapiens), sequence (P35869 whole entry, looked up): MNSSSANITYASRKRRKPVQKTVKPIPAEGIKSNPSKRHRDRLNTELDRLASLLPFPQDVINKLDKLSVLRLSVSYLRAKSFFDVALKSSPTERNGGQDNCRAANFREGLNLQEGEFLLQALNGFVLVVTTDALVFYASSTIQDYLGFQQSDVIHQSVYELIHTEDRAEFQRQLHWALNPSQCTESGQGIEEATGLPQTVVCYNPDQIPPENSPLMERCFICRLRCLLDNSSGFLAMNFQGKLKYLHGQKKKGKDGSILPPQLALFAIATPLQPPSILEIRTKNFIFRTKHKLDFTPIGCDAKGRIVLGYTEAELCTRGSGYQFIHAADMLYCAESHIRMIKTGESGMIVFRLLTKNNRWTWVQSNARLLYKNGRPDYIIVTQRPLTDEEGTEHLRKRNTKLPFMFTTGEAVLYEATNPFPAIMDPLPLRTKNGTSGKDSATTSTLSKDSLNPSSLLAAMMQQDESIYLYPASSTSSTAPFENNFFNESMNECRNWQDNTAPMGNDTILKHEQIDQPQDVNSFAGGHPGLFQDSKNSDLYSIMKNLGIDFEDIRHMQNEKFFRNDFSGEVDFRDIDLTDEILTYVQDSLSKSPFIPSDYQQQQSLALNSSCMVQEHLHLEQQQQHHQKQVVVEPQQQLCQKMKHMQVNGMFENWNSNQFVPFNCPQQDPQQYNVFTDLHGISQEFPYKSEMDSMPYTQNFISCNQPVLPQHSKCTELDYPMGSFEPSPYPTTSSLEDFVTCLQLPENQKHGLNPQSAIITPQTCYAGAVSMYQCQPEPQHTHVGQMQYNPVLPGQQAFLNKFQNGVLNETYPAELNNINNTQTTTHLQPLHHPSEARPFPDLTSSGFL
Procedure, shortened: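 Compounds were tested in HepG2 hepatocellular carcinoma cells harbouring a stably integrated luciferase gene under control of 20 DREs. Increased reporter signal after 24 h treatment at 37C was taken as AhR activation.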

[3] = qHTS assay to identify small molecule that activate the aryl hydrocarbon receptor (AhR) signaling pathway - cell viability counter screen (AID 743086); also: nearly all actives have a fitted effect of over 45% in size; also: potency is read from the fitted curve at half-maximal effect
Procedure, shortened: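 HepG2-AhR-luc (HG2L7.5c1) cells, 4000/well, were preincubated 5 h at 37C, exposed to compound in qHTS format for 24 hr at 37C, then given CellTiter-Fluor for 30 min; viability was read as fluorescence in the reporter wells.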

[4] = molecular target: Peroxisome proliferator-activated receptor gamma (Homo sapiens) (UniProt P37231); assay: qHTS assay to identify small molecule agonists of the peroxisome proliferator-activated receptor gamma (PPARg) signaling pathway (AID 743094; active = well fitted activation curve with a large enough effect in the signal ratio in the repeat runs, not every such curve was filed as active; the % refers to the signal ratio)
Peroxisome proliferator-activated receptor gamma (Homo sapiens), sequence (P37231 whole entry, looked up): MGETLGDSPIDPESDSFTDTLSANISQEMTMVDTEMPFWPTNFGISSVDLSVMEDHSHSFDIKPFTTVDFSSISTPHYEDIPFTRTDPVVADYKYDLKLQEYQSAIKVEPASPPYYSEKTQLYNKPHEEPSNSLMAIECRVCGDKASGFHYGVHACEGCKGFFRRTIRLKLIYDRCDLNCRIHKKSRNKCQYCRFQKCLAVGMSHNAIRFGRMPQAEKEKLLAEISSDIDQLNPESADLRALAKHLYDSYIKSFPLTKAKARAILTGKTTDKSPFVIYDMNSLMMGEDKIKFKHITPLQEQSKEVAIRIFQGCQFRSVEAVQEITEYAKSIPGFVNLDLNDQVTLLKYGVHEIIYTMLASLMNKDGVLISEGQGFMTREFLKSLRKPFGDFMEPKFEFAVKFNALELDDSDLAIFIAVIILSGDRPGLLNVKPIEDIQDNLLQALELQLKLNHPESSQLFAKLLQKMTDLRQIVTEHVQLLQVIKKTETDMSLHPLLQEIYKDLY
Procedure, shortened: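 Stably transfected HEK293H cells (GeneBLAzer PPARg UAS-bla) were incubated with test substances for 17 h at 37C after a 5 h pre-incubation; beta-lactamase activity was then detected by FRET substrate fluorescence.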

[5] = molecular target: Peroxisome proliferator-activated receptor gamma (Homo sapiens) (UniProt P37231); assay: qHTS assay to identify small molecule antagonists of the peroxisome proliferator-activated receptor gamma (PPARg) signaling pathway (AID 743191; calls by dose curve; also: series mostly up to about 63 µM; nearly all actives have a fitted effect of over 30% in size)
Procedure, shortened: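 GeneBLAzer PPARg UAS-bla HEK293H cells carrying a UAS-driven beta-lactamase reporter were plated at 3000 cells/well, preincubated 5 h at 37C, then given compound for 17 h at 37C; LiveBLAzer B/G FRET substrate was read after 1 h at room temperature.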

[6] = qHTS assay to identify small molecule antagonists of the peroxisome proliferator-activated receptor gamma (PPARg) signaling pathway - cell viability counter screen (AID 743194); also: nearly all actives have a fitted effect of over 55% in size
Procedure, shortened: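 PPARg-UAS-bla HEK293H cells were plated, rested 5 h at 37 C, then treated with compounds plus rosiglitazone (50 nM final) for 17 h at 37 C; viability was then read by CellTiter-Glo luminescence after 30 min at room temperature.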

[7] = qHTS assay for small molecule agonists of the antioxidant response element (ARE) signaling pathway (AID 743202; active = well fitted activation curve with a large enough effect in the signal ratio in the repeat runs, not every such curve was filed as active; the % refers to the signal ratio)
Procedure, shortened: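 Compounds delivered in DMSO to ARE-bla HepG2 cells (2,000 cells/well, pre-incubated 5 h) and left 16 h at 37 C. LiveBLAzer B/G FRET substrate then added for 2 h at RT before fluorescence reading.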

[8] = qHTS assay for small molecule agonists of the antioxidant response element (ARE) signaling pathway - cell viability counter screen (AID 743203; calls by dose curve; also: nearly all actives have a fitted effect of over 55% in size; also: potency is read from the fitted curve at half-maximal effect)
Procedure, shortened: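 Cells (ARE-bla HepG2, 2,000/well) receive DMSO-dissolved compounds after a 5 hrs rest. Plates incubate 16 hrs at 37C/5% CO2. CellTiter-Glo luminescence is then recorded after 30 min at room temperature.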

[9] = qHTS assay for small molecule activators of the heat shock response signaling pathway - cell viability counter screen (AID 743209); also: nearly all actives have a fitted effect of over 50% in size
Procedure, shortened: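 Quantitative HTS format, Tox21 10K library. HeLa cells carrying an HSE-driven beta-lactamase reporter were treated 5 h at 37 C, then assessed for viability by CellTiter-Glo luminescence.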

[10] = molecular target: Peroxisome proliferator-activated receptor delta (Homo sapiens) (UniProt Q03181); assay: qHTS assay to identify small molecule agonists of the peroxisome proliferator-activated receptor delta (PPARd) signaling pathway (AID 743212; calls by dose curve)
Peroxisome proliferator-activated receptor delta (Homo sapiens), sequence (Q03181 whole entry, looked up): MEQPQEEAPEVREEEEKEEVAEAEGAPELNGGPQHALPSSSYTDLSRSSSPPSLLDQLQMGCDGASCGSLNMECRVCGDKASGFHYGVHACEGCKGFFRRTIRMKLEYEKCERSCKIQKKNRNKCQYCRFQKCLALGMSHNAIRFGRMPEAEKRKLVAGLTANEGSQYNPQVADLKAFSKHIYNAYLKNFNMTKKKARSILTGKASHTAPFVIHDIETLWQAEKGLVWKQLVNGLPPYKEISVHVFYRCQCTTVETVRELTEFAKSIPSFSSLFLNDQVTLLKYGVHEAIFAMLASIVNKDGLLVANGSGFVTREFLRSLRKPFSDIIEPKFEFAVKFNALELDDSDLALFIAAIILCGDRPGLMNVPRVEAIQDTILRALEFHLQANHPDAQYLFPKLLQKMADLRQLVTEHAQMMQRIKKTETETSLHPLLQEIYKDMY
Procedure, shortened: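 A PPARd-bla HEK293H line with beta-lactamase under an Upstream Activator Sequence is treated with compounds at 37 C. Substrate loading for 2 h at room temperature precedes the fluorescence measurement.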

[11] = qHTS assay to identify small molecule antagonists of the peroxisome proliferator-activated receptor delta (PPARd) signaling pathway - cell viability counter screen (AID 743213); also: nearly all actives have a fitted effect of over 50% in size
Procedure, shortened: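 Luminescence from CellTiter-Glo, added after the bla read and incubated 30 min at room temperature, gives viability of HEK293H PPARd-bla cells exposed to compounds for 17 h at 37 C with 300 nM L165041.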

[12] = qHTS assay to identify small molecule antagonists of the farnesoid-X-receptor (FXR) signaling pathway - cell viability counter screen (AID 743221; active = well fitted cell-killing curve with a large enough effect in the repeat runs, not every such curve was filed as active; also: nearly all actives have a fitted effect of over 50% in size)
Procedure, shortened: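 Multiplexed counter screen: viability of FXR-bla HEK 293T cells under agonist stimulation by chenodeoxycholic acid (50 uM, final) and test compound for 16 h at 37 C, measured by CellTiter-Glo luminescence in the reporter wells.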

[13] = qHTS assay for small molecule activators of the heat shock response signaling pathway (AID 743210; active = well fitted activation curve with a large enough effect in the signal ratio in the repeat runs, with a control signal flat, not every such curve was filed as active; the % refers to the signal ratio;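 also: HeLa cells with beta-lactamase reporter driven by heat shock elements; series mostly up to about 63 µM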)
Procedure, shortened: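 Reporter gene assay: HeLa cells stably bearing an HSE-bla construct, compound treatment 5 h at 37 C, LiveBLAzer substrate 2.5 h at RT, fluorescence intensity.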

[14] = molecular target: Bile acid receptor (Homo sapiens) (UniProt Q96RI1); assay: qHTS assay to identify small molecule antagonists of the farnesoid-X-receptor (FXR) signaling pathway (AID 743217; active = well fitted inhibition curve with a large enough effect in the signal ratio in the repeat runs, not every such curve was filed as active; the % refers to the signal ratio; also: potency is read from the fitted curve at half-maximal effect)
Bile acid receptor (Homo sapiens), sequence (Q96RI1 whole entry, looked up): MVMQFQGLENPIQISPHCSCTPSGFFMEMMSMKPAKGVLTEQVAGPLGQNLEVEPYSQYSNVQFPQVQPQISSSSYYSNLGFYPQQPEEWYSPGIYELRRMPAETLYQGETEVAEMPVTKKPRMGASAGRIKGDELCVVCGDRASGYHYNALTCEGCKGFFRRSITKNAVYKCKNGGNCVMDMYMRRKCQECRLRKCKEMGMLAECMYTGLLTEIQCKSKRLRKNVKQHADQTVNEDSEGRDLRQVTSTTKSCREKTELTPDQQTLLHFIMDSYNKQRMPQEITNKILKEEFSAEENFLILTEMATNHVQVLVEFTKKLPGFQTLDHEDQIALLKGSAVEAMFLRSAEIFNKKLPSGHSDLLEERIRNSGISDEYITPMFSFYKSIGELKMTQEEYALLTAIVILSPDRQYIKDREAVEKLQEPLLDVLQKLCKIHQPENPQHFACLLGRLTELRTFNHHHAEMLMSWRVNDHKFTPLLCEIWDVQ
Procedure, shortened: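 Beta-lactamase reporter under UAS control in HEK 293T cells; compound exposure 16 h at 37 °C in the presence of chenodeoxycholic acid (50 uM final); signal from B/G FRET substrate after 2 h at room temperature.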

[15] = qHTS assay to identify small molecule agonists of the farnesoid-X-receptor (FXR) signaling pathway - cell viability counter screen (AID 743218); also: nearly all actives have a fitted effect of over 45% in size
Procedure, shortened: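 In GeneBLAzer FXR-UAS-bla HEK 293T cells, compounds act for 16 h at 37 C. Cell viability is then scored in the reporter wells by CellTiter-Glo, 30 min at RT, luminescence.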

[16] = molecular target: Bile acid receptor (Homo sapiens) (UniProt Q96RI1); assay: qHTS assay to identify small molecule agonists of the farnesoid-X-receptor (FXR) signaling pathway (AID 743220; active = well fitted activation curve with a large enough effect in the signal ratio in the repeat runs, not every such curve was filed as active; the % refers to the signal ratio)
Procedure, shortened: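 Beta-lactamase reporter under UAS control in GeneBLAzer FXR HEK 293T cells (5000/well) measured with LiveBLAzer FRET substrate after 2 h at room temperature. Compound exposure lasted 16 h at 37C.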

[17] = molecular target: Vitamin D3 receptor (Homo sapiens) (UniProt P11473); assay: qHTS assay to identify small molecule agonists of the vitamin D receptor (VDR) signaling pathway (AID 743222; calls by dose curve)
Vitamin D3 receptor (Homo sapiens), sequence (P11473 whole entry, looked up): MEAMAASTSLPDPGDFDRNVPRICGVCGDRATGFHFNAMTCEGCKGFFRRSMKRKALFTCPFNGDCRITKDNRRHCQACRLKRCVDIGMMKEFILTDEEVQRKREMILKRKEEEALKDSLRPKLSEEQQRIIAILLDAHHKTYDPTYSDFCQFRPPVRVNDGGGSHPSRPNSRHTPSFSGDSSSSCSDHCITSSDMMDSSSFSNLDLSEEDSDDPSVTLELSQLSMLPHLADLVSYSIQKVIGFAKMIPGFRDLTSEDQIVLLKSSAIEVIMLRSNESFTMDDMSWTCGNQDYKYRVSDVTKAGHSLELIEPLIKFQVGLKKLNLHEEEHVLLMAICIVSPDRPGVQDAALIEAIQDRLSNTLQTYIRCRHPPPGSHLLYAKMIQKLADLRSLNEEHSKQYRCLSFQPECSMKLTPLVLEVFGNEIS
Procedure, shortened: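 Agonist activity measured in VDR-bla reporter cells. Exposure 16 h, 37C, 5% CO2; detection by B/G FRET substrate, 2 h RT.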

[18] = molecular target: Vitamin D3 receptor (Homo sapiens) (UniProt P11473); assay: qHTS assay to identify small molecule antagonists of the vitamin D receptor (VDR) signaling pathway (AID 743223; active = well fitted inhibition curve with a large enough effect in the signal ratio in the repeat runs, not every such curve was filed as active; the % refers to the signal ratio)
Procedure, shortened: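 Cells carrying a VDR-driven beta-lactamase reporter (VDR-bla) were co-treated with compound and 3 nM final 1alpha,25-dihydroxyvitamin D3 for 16 h at 37C; reporter activity was measured as FRET substrate fluorescence after 2 h at room temperature.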

[19] = qHTS assay to identify small molecule agonists of the peroxisome proliferator-activated receptor delta (PPARd) signaling pathway - cell viability counter screen (AID 743211); also: nearly all actives have a fitted effect of over 55% in size
Procedure, shortened: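 Counter screen for cytotoxicity run in parallel with the PPARd reporter screen. Beta-lactamase reporter HEK293H cells exposed to compounds 17 h; ATP-based CellTiter-Glo luminescence quantified viability.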

[20] = molecular target: Peroxisome proliferator-activated receptor delta (Homo sapiens) (UniProt Q03181); assay: qHTS assay to identify small molecule antagonists of the peroxisome proliferator-activated receptor delta (PPARd) signaling pathway (AID 743215; active = well fitted inhibition curve with a large enough effect in the signal ratio in the repeat runs, not every such curve was filed as active; the % refers to the signal ratio;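 also: cells stimulated with agonist L165041 at 300 nM final during compound exposure; series mostly up to about 62 µM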)
Procedure, shortened: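 Antagonist-mode beta-lactamase reporter screen: HEK293H cells with UAS-bla under PPARd control, stimulated by 300 nM L165041 (final) alongside test compound for 17 h at 37 C, then FRET fluorescence after 2 h substrate incubation.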

Measured: Potency

Cc1ccc(S)cc1
inactive: [1] | [2] | [3] | [4] | [5] | [6] | [7] | [8] | [9] | [10] | [11] | [12]

CC(=O)[C@H]1CC[C@H]2[C@@H]3C[C@H](C)C4=CC(=O)CC[C@]4(C)[C@H]3[C@@H](O)C[C@]12C
inactive: [1] | [2] | [3] | [4] | [5] | [6] | [7] | [8] | [9] | [13] | [10] | [14] | [15] | [16] | [12] | [17] | [18]

CCN(CC)CCNC(=O)c1ccc(NC(C)=O)cc1
inactive: [1] | [2] | [3] | [4] | [5] | [6] | [7] | [9] | [13] | [19] | [10] | [11] | [20] | [14] | [15] | [16] | [17]

CCOC(=O)OCC
inactive: [1] | [2] | [3] | [4] | [5] | [6] | [7] | [8] | [9] | [13] | [19] | [10] | [11] | [15] | [12] | [17]

O=C(O)c1ccc(CO)o1
inactive: [1] | [2] | [3] | [4] | [5] | [6] | [7] | [8] | [9] | [13] | [19] | [10] | [20] | [15] | [16] | [12] | [17]

OC/C(Br)=C(\Br)CO
inactive: [1] | [2] | [3] | [4] | [5] | [6] | [7] | [9] | [13] | [19] | [10] | [11] | [20] | [15] | [12] | [17] | [18]

CCC(C(=O)OCCN(CC)CC)c1ccccc1 (stereo not given)
inactive: [1] | [2] | [3] | [4] | [5] | [6] | [7] | [8] | [13] | [10] | [11] | [15] | [12] | [17] | [18]

Cc1cnc(C)c(C)n1
inactive: [1] | [2] | [3] | [4] | [5] | [6] | [7] | [8] | [9] | [13] | [10] | [20] | [15] | [12] | [17]

CC(C)c1nnc2ccc(-c3ocnc3-c3cc(F)ccc3F)cn12
inactive: [1] | [2] | [3] | [4] | [6] | [8] | [9] | [13] | [19] | [11] | [16] | [18]

C=CC(C)=CCC=C(C)C
inactive: [1] | [2] | [3] | [4] | [6] | [8] | [9] | [11] | [17] | [18]

CNC(=O)N(c1ccccc1)c1ccccc1
inactive: [1] | [2] | [3] | [4] | [6] | [8] | [9] | [13] | [19] | [11] | [12]

CCCCC(CC)COC(=O)COc1ccc(Cl)cc1C (stereo not given)
inactive: [1] | [2] | [3] | [4] | [6] | [7] | [8] | [9] | [13] | [10] | [11] | [15] | [16] | [12] | [18]

CCCCOC(=O)CCS
inactive: [1] | [2] | [3] | [4] | [6] | [7] | [8] | [9] | [13] | [19] | [10] | [11] | [15] | [16] | [12] | [17]

CC1=CC(O)CC(C)(C)C1 (stereo not given)
inactive: [1] | [2] | [3] | [4] | [6] | [7] | [8] | [9] | [13] | [19] | [10] | [11] | [12] | [17] | [18]

OCC1CC=CCC1 (stereo not given)
inactive: [1] | [2] | [3] | [4] | [6] | [7] | [8] | [9] | [13] | [19] | [10] | [11] | [20] | [17] | [18]

Cc1cc2nc3ccc(=[N+](C)C)cc-3sc2cc1N
inactive: [4] | [9] | [10] | [20] | [16] | [12] | [17] | [18]
active: [1] 26.6 µM | [2] 4.22 µM | [3] 9.44 µM | [8] 11.9 µM | [14] 10.6 µM

NCC1CCCC(CN)C1 (stereo not given)
inactive: [1] | [2] | [3] | [4] | [6] | [7] | [8] | [9] | [13] | [19] | [10] | [20] | [14] | [15] | [16] | [12] | [17]
